Records with an inconclusive call do not appear. Active and inactive are the calls of the source. The calls were made as follows: active = hit-call score of the fitted dose curve at least 0.9, where 1 is the maximum; inconclusive = response in the unintended direction; inactive = score below 0.9.
What follows are compounds tested against Retinoic acid receptor RXR-alpha (Homo sapiens) (UniProt P19793) (assay: ATG_RXRa_TRANS: Attagene TRANS-FACTORIAL HepG2 Assay for human Retinoid X Receptor alpha (RXRa) (AID 2283012)).
Outline: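 Read-out: fluorescent reporter-transcript fragments quantified by capillary electrophoresis after RT-PCR. Transiently transfected HepG2 cells carrying GAL4-UAS reporters and NR-GAL4 chimeras were exposed to chemical for 24 h; activity scored as increase over DMSO.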

Retinoic acid receptor RXR-alpha (Homo sapiens), sequence (P19793 whole entry, looked up, the tested form may be a part): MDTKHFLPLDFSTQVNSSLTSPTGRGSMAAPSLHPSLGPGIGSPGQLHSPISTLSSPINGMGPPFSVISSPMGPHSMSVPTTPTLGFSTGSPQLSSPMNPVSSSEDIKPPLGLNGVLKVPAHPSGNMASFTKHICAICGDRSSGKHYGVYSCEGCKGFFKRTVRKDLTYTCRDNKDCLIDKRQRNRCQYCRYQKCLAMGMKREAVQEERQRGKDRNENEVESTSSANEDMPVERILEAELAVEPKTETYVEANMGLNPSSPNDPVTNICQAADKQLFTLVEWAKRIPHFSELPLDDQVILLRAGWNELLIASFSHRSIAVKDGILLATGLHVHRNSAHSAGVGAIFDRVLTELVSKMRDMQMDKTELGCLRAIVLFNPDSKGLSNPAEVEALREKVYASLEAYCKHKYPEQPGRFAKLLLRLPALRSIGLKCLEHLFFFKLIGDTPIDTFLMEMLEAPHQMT

Structure (SMILES) | AC50 | outcome
[F][Sn]([c]1ccccc1)([c]1ccccc1)[c]1ccccc1 | 4.04 nM (active) | 
CC(F)(F)CC(F)(F)F |  | inactive
O=CCCl |  | inactive
Nc1ccc(-c2ccccc2)cc1 |  | inactive
CCCCN(CCCCO)N=O |  | inactive
O=C/C(Cl)=C(/Cl)C(=O)O |  | inactive
C[CH2][Hg][S]c1ccccc1C(=O)O |  | inactive
O=S1OC[C@@H]2[C@H](CO1)[C@]1(Cl)C(Cl)=C(Cl)[C@@]2(Cl)C1(Cl)Cl (stereo partly drawn) |  | inactive
O=C(NC(=O)c1c(F)cccc1F)Nc1cc(Cl)c(OC(F)(F)C(F)C(F)(F)F)cc1Cl (stereo not drawn) |  | inactive
N#Cc1ccncc1 |  | inactive
CC[N+](CC)(CC)CC |  | inactive

What follows are compounds tested against human Retinoid X Receptor beta (RXRb), RXRB (gene 6257) (UniProt P28702) (assay: ATG_RXRb_TRANS: Attagene TRANS-FACTORIAL HepG2 Assay for human Retinoid X Receptor beta (RXRb) (AID 2283013)).
Outline: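 Read-out: reporter mRNA induction via RT-PCR plus capillary electrophoresis fluorescence, analysed as signal increase relative to DMSO. Cells were human HepG2, transiently transfected with GAL4-UAS reporter constructs and chimeric receptor-Gal4 fusions, dosed for 24 h.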

human Retinoid X Receptor beta (RXRb), RXRB (gene 6257), sequence (P28702 whole entry, looked up, the tested form may be a part): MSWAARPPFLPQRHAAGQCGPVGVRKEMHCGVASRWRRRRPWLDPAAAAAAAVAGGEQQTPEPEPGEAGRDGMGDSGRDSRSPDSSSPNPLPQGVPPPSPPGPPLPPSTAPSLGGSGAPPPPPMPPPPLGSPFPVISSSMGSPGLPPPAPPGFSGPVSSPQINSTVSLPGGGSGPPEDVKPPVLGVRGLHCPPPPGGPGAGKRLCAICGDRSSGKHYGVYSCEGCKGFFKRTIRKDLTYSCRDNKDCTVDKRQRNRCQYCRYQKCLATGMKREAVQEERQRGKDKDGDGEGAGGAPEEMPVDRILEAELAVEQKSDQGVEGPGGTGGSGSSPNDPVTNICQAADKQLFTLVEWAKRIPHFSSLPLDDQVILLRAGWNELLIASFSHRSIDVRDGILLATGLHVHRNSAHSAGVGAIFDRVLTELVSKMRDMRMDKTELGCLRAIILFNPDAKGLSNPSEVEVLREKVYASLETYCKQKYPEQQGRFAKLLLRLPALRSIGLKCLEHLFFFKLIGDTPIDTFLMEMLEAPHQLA

Structure (SMILES) | outcome | AC50
O=c1nc(O)n(Cl)c(=O)n1Cl | inactive | 
CC(C)(C1CCC(O)CC1)C1CCC(O)CC1 (stereo not drawn) | inactive | 
O=C1c2ccccc2C(=O)C1C(=O)C(c1ccccc1)c1ccc(Cl)cc1 (stereo not drawn) | inactive | 
CC(=O)CN(CC(C)=O)N=O | inactive | 
CC(C)C(C)(N)C#N (stereo not drawn) | inactive | 
C1CCC(C2CCCCC2)CC1 |  | 66.1 µM (active)
c1csc(-c2ccc(-c3cccs3)s2)c1 | inactive | 
CC(=O)C(F)(F)C(F)(F)F | inactive | 
CCOCn1c(-c2ccc(Cl)cc2)c(C#N)c(Br)c1C(F)(F)F | inactive | 
CCC[CH2][Sn]([CH2]CCC)([CH2]CCC)[CH2]CCC |  | 0.0334 µM (active)
O=NN1CCCCCC1 | inactive | 
Nc1ccc(Br)cc1 | inactive | 
Clc1ccc(C(Cl)(Cl)Cl)cn1 | inactive | 
C=C(C)C(=O)OCC(CC)CCCC (stereo not drawn) | inactive | 
c1cc[c]([Sb]([c]2ccccc2)[c]2ccccc2)cc1 |  | 4.36 µM (active)
Cc1cc(-c2cc(C)c(N)c(C)c2)cc(C)c1N |  | 25.4 µM (active)
C=CC(=O)[O][Sn]([CH2]CCC)([CH2]CCC)[CH2]CCC |  | 0.000682 µM (active)
O=[N+]([O-])c1c2ccccc2cc2ccccc12 |  | 5.12 µM (active)
Cc1cc(SCc2sc(-c3ccc(C(F)(F)F)c(F)c3)nc2C)ccc1OCC(=O)O | inactive | 

Structure (SMILES) | outcome | AC50
ClCc1ccccc1CCl | inactive | 
N#CCC#N |  | 10.3 µM (active)
CCCCN(CCCC)C(=S)S | inactive | 
Cc1cc(Cl)ccc1OCCCC(=O)O |  | 27.7 µM (active)
CCOc1cc(C=O)ccc1O | inactive | 
CN(N=O)c1ccc([N+](=O)[O-])cc1 | inactive | 
Cl[C@H]1OCCO[C@@H]1Cl | inactive | 
[F][Sn]([c]1ccccc1)([c]1ccccc1)[c]1ccccc1 |  | 0.00128 µM (active)
CC(F)(F)CC(F)(F)F | inactive | 
O=CCCl | inactive | 
Nc1ccc(-c2ccccc2)cc1 | inactive | 
CCCCN(CCCCO)N=O | inactive | 
O=C/C(Cl)=C(/Cl)C(=O)O | inactive | 
C[CH2][Hg][S]c1ccccc1C(=O)O |  | 1.72 µM (active)
O=S1OC[C@@H]2[C@H](CO1)[C@]1(Cl)C(Cl)=C(Cl)[C@@]2(Cl)C1(Cl)Cl (stereo partly drawn) | inactive | 
O=C(NC(=O)c1c(F)cccc1F)Nc1cc(Cl)c(OC(F)(F)C(F)C(F)(F)F)cc1Cl (stereo not drawn) | inactive | 
N#Cc1ccncc1 | inactive | 
CC[N+](CC)(CC)CC | inactive | 

Reference: PubChem BioAssay (EPA / NIEHS)
